Screens as filed in PubChem BioAssay.
DT40 TDP1 CPT = DT40-hTDP1 cell growth loss with CPT. chicken DT40 Tdp1-/-;hTDP1 cells + 20 nM CPT, ATP luminescence, 48 h. Potency, µM (titrated, usually from 46.2 µM), without a hit: at the top dose activity change, negative = growth inhibition, actives largely listed as inhibitors. hit rate 12% among 420,000; further: potency means the concentration at half of the fitted maximal effect; nearly all actives have a fitted effect of over 55% in size
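Chicken DT40 Tdp1-/- cells complemented with human TDP1, 400 cells/well, exposed to compounds plus 20 nM camptothecin for at least 48 h at 37 C; viability read as ATP content by CellTiter-Glo luminescence.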
IL1B secr inh = inhibitors of inflammasome signaling (IL-1 beta secretion); activity change, % at 57.5 µM; hit rate 4.7% among 360,000; AID 743279; THP-1 LPS/ATP IL-1B secretion, AlphaLISA, 16 h; stronger effect = lower value; in the data active means activity change below about -50%; inconclusive means mostly about -30% to -49%
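Secreted IL-1B measured by AlphaLISA bead assay after 16 h compound exposure of THP-1 cells; compounds (final up to 57.5 uM) added 1 h before LPS (250 ng/mL) and ATP (1.25 mM) stimulation; lower signal means less secretion.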
DT40 TDP1 no CPT = qHTS for Inhibitors of human tyrosyl-DNA phosphodiesterase 1 (TDP1): qHTS in cells in absence of CPT | DT40 Tdp1-/- hTDP1 cells, no CPT, ATP luminescence, 48 h | Potency, µM (doses to about 46.2 µM), without a hit: at the top dose activity change, negative = growth inhibition, usual class: inhibitors | hit rate 15% among 420,000 | AID 686978, 2013; further: potency means the concentration at half of the fitted maximal effect; nearly all actives have a fitted effect of over 55% in size
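No-CPT arm: Tdp1-/-;hTDP1 DT40 cells (400/well) plus compounds, incubated ≥48 hr at 37 °C. Readout CellTiter-Glo luminescence.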
HT1080 IDH1KD tx = HT-1080 IDH1 knockdown cell toxicity (counter line) | AID 686971 | Potency, µM (titrated, usually from 46.1 µM), inactives show at the highest dose activity, negative = toxicity, actives largely listed as cytotoxic | hit rate 2% among 360,000 | HT-1080 IDH1 knockdown viability, ATP luminescence, 48 h;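 further: potency means the concentration at half of the fitted maximal effect; 0% = DMSO wells and -100% = cell-free medium wells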
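After a 2 h attachment period, IDH1KD HT-1080 cells took pin-transferred compound for 48 h at 37 °C; ATP-based luminescence after 10 min room-temperature reagent incubation reported viability.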
HT1080NT lethal = kills 2HG-producing HT-1080-NT fibrosarcoma cells; HT-1080-NT fibrosarcoma viability, CellTiter-Glo ATP luminescence, 48 h; Potency, µM (highest dose often 46.1 µM), without a hit: at the highest dose activity, negative = less viability, actives largely listed as cytotoxic; hit rate 1.6% among 360,000;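 further: NT is the 2HG producing partner of a matched IDH1 knockdown line; potency means the concentration at half of the fitted maximal effect; 0% = DMSO-treated cells and -100% = media-only wells without cells; nearly all actives have a fitted effect of over 55% in size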
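Compounds were tested in concentration-response format on HT-1080-NT cells for 48 hours at 37 degrees C. Cell viability came from CellTiter-Glo luminescence; curves were classified by r2, response magnitude and activity.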
Starred values were filed as active, the others as inactive; ! = a repeat was not active. Rows were chosen to be rich in hits. Some 19% of all compounds tested hit in one or more screens of this group. Unless noted, the call rests on the fitted dose curve; in most records, active means well fitted curve in the direction sought with a large enough effect; inconclusive means small, poorly fitted or top-dose-only effect, or another doubt; inactive means no such curve, though single readings can be large; an effect the other way counts as inactive or inconclusive. Unless noted, on the % scale 0 is the no-effect control and ±100 the full control effect.

What do the screens show for `Cc1ccc(C)c(N2CCN(C(=O)CCS(=O)(=O)c3ccc4c(c3)oc(=O)n4C)CC2)c1`?
DT40 TDP1 CPT: 16µM*; IL1B secr inh: -21; DT40 TDP1 no CPT: 15µM*!; HT1080 IDH1KD tx: 1%; HT1080NT lethal: -13%

How did COC(=O)C1=C(c2ccc(F)cc2F)C[C@@H]2CC[C@H]1N2C(=O)NCCOc1ccccc1 do in these assays?
DT40 TDP1 CPT: 23µM*; IL1B secr inh: -11; DT40 TDP1 no CPT: inconclusive; HT1080 IDH1KD tx: 1%; HT1080NT lethal: -7%

What do the screens show for `Cc1nnc2n1-c1sc(Br)cc1C(c1ccccc1Cl)=NC2`?
DT40 TDP1 CPT: -18%; DT40 TDP1 no CPT: inconclusive

What do the screens show for `O=Cc1ccco1`?
DT40 TDP1 CPT: 7%; DT40 TDP1 no CPT: 3%

What do the screens show for `COc1cccc(C2Nc3ccccc3C(=O)N2Cc2ccccc2)c1` (centres undefined)?
DT40 TDP1 CPT: -2%; IL1B secr inh: inconclusive; DT40 TDP1 no CPT: inconclusive; HT1080 IDH1KD tx: 4%; HT1080NT lethal: 3%

How did COc1ccc(CCNCc2ccc(Br)cc2)cc1OC do in these assays?
DT40 TDP1 CPT: 21µM*; IL1B secr inh: -27; DT40 TDP1 no CPT: inconclusive; HT1080 IDH1KD tx: -8%; HT1080NT lethal: -25%

What do the screens show for `Oc1ccc2c3c1OC1c4[nH]c5ccccc5c4C[C@@]4(O)C(C2)N(CC2CC2)CC[C@]314` (some centres undefined)?
DT40 TDP1 CPT: inconclusive; IL1B secr inh: -64*; DT40 TDP1 no CPT: inconclusive; HT1080 IDH1KD tx: inconclusive; HT1080NT lethal: inconclusive

How did CC1CC(C)CN(C(=O)COC(=O)c2cn(C)c3ccccc23)C1 (centres undefined) do in these assays?
DT40 TDP1 CPT: -26%; IL1B secr inh: -22; DT40 TDP1 no CPT: -21%; HT1080 IDH1KD tx: -2%; HT1080NT lethal: -10%

What do the screens show for `O=C1CN=C(c2cccc(Br)c2)c2cc(Br)ccc2N1`?
DT40 TDP1 CPT: -4%; IL1B secr inh: inconclusive; DT40 TDP1 no CPT: 16µM*; HT1080 IDH1KD tx: inconclusive; HT1080NT lethal: inconclusive

How did CCN1CCN(c2ccc(N)cc2C)CC1 do in these assays?
DT40 TDP1 CPT: 12µM*; IL1B secr inh: -7; DT40 TDP1 no CPT: 13µM*; HT1080 IDH1KD tx: -1%; HT1080NT lethal: -4%

What do the screens show for `CCOC(=O)c1cc2cc(OC)ccc2n1C1CCN(Cc2ccccc2)CC1`?
DT40 TDP1 CPT: inconclusive; IL1B secr inh: 29; DT40 TDP1 no CPT: inconclusive; HT1080 IDH1KD tx: -26%; HT1080NT lethal: inconclusive

Results for CCCn1c2ccccc2c2nnc(SCC(=O)Nc3cccc(C(C)=O)c3)nc21 ?
DT40 TDP1 CPT: inconclusive; DT40 TDP1 no CPT: 15µM*

Results for CC(C)CCNc1nnnc2c1sc1nc(N3CCOCC3)c3c(c12)CC(C)(C)SC3 ?
DT40 TDP1 CPT: 23µM*; IL1B secr inh: -24; DT40 TDP1 no CPT: 18µM*; HT1080 IDH1KD tx: 12%; HT1080NT lethal: 17%

What do the screens show for `Cc1ccc(NC(=O)c2cnc3sc(N4CCOCC4)nn3c2=O)cc1N(C)C`?
DT40 TDP1 CPT: 15µM*; DT40 TDP1 no CPT: 21µM*

Results for CCN1C[C@@H]2[C@@H]3C(=O)N(Cc4ccccc4)C(=O)[C@@H]3[C@](CC)(C1=O)N2C(=O)c1ccc(C(C)(C)C)cc1 ?
DT40 TDP1 CPT: inconclusive; IL1B secr inh: 23; DT40 TDP1 no CPT: inconclusive; HT1080 IDH1KD tx: 0%; HT1080NT lethal: 0%

How did Cc1ccc(C(C)(C)C)c(OCC(=O)Nc2ccc(Cl)cc2C(=O)c2ccccc2)c1 do in these assays?
DT40 TDP1 CPT: -25%; DT40 TDP1 no CPT: inconclusive

What do the screens show for `CC(C)(O)C1C2OC(=O)C1[C@]1(O)CC3O[C@@]34C(=O)OC2[C@@]14C` (some centres undefined)?
DT40 TDP1 CPT: 9%; DT40 TDP1 no CPT: 15%
